The test system of this assay is VDR:RXRa (NR concentration 270 nM, RXRa partner concentration 90 nM). Kind of assay: PBM binding z-score (relative to random genomic background probes); higher = stronger binding; sequences stand for … in GC…GCGATTGACAGCGTAGAATGAAGG
As for the experimental part:
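Protein-binding microarray (Agilent 4x180K custom design, double-stranded 60-nt probes: 5' GC cap, 34-nt variable region, 24-nt constant primer region; full probe sequence given). Purified or IVT nuclear receptor:RXRα heterodimers (3:1 NR:RXRα, mostly 270:90 nM) or homodimers were incubated for 1 h in PBS with 2% milk and no ligand, then detected with Alexa488 antibodies. Fluorescence from o1-orientation probes (~5 replicates averaged) was converted to z-scores against 500 random hg19 background probes. Variable regions are seed direct-repeat (DR0–DR5) sites, all their single-nucleotide variants and half-site ablations.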
In turn, TCGAGTGGGTTACCAATGGGGCATTCAGCTTTCT came in with a PBM binding z-score of 0.0141.
As for ATCTCTAGGTAAAGTCCAGTGAAAGATCGATAGA, the PBM binding z-score was -0.12.
CCTATTAGTTGACCCTAAGGGCAACCGAAGCTCG: the PBM binding z-score was determined as 3.74.
TCTGCTAGGTAAGTTGGTCAGCTAACGAGCTGCC gave a PBM binding z-score of -0.464.
The figure for AGTCAAAGTTCATCTACGTAACGTAAGATATGCT is 4.77; for ACTAGCAGGCCAAGTTTGGGTCACTCAGACAAAG it is 0.43.
In the case of CGAACTAGGTCAGAACAGGACAGTGATGGATGAT, the PBM binding z-score was determined as 0.651.
AGTCAAAGTCCATCTAGGTAACGTAAGATATGCT registered a PBM binding z-score of 0.131.
Turning to GGAACGAGGGCAAAGTTGATAGAATCTGTCGACG, the PBM binding z-score stood at 1.34.
In the case of AGTCAAAGTTCATCTAGGTACCGTAAGATATGCT, the PBM binding z-score turned out to be 4.98.
In the case of AGAATGAGGTTAAGATCAAGGAAACAGAATACAT, the PBM binding z-score is 1.09.
The sequence TAGCCTAGGTCATGGGCCGGTATACCACGCGAAC registered a PBM binding z-score of 2.18.
As to TCAGACAGATGAAGGTAACTCAGGTACGCAGTCG, the PBM binding z-score came to 0.608.
Sequence AGTCAAAGTTCACTAGGTAACATAAGATTCAGCT registered a PBM binding z-score of 4.14.
Sequence CGAACTAGGTCATCCAGGGCAGTGAATACATTGA displayed a PBM binding z-score of 5.26.
Consider GCATATAGGTAATAGAAGGTGAAAGTCCGATTGT, for which the PBM binding z-score worked out at 0.0859.
For GGAACGAGGGCCAAGTTGATAGCATCTGTCGACG, the PBM binding z-score is -0.379.
For AGTCAAAGTTCATCTAGGGAACGTAAGATATGCT, the PBM binding z-score worked out at 4.73.
Sequence AATAGCAGGCCAAGTTTGGGTCACTCAAACAAAG returned a PBM binding z-score of 0.703.
The sequence TCTTGTAGATCAGCATGTTAAGAAAGCTGGCCAA came in with a PBM binding z-score of 0.172.
Next, CCTAGCAGGCCAGGGTCACTCGAGCATTTCGCTT: 2.54.
Next, GCGACTGGGGCAAAGCAGGTTACGATAAGGTTGG: 0.0646; CCTTGTTGGTCAGGAGGTCACACACCGGATATGA: 3.79.
As to GATACAGGGTCAAGGCCGGAGTACGCGTATTGAT, the PBM binding z-score turned out to be 4.38.
In turn, CAAACTAGGCCAAAGGTCAAAGTCGAGCCAACCA registered a PBM binding z-score of 4.89.
The sequence CATACAGGGTCAGCTAGGCCAGTGTAGGGACGGC returned a PBM binding z-score of 3.86.
Turning to AGAAAGAGGTTACCAAAGATCAGGGAAACGCTTG, the PBM binding z-score was found to be 1.3.
CTCGAAAGGTCGTGCTGAGGTGAGTATACCAAAC gave a PBM binding z-score of 3.85.
Next, CCAGACAGGTGAGAAGGTAACTAAGCCTCGATTA: -0.0342; CCTTGTTGGTCAAGGTCACACACGCTATAGGTAC: 3.83.
Turning to ATACCAAGGGGATCGTGAGGTCGTTGATACTAAC, the PBM binding z-score stood at 1.88.
Sequence CTTCGGAGGACAGAAGGTCAGAGCTGTCCGCTTT gave a PBM binding z-score of 0.953.
Regarding ATCTCTAGGTAACCAAGTTCAGTGAATGCCGAAC, the PBM binding z-score came out at 4.23.
For ACTATTAGTCGAGACGAGGGCAACCGATAGGTTG, the PBM binding z-score stood at 0.293.
As for ATCTCTAGGTAAGTCTCAGTTCAGTGAAGAACGC, the PBM binding z-score turned out to be 0.65.
In turn, TAGCCTAGGTCATTGGGCCACTATAGTACGCATC yielded a PBM binding z-score of 2.23.
For GATACAGGGTCAAGGCCAGAGTTCGCGTATTGAT, the PBM binding z-score amounted to 5.31.
For GGAACGTGGGCAAAGTTGATAGCATCTGTCGACG, the PBM binding z-score is -0.399.
In turn, GCAGACAGGTGAAACGCAGGTGACTCAGGGTGGC displayed a PBM binding z-score of -0.335.
The figure for GCTGCTAGGTCAGGTTGGTCACCTAACGGGTACG is 0.967.

(Values after the supplement of paper PMC6555819.)
